In the first test the target is SOHLH2. Briefly: pooled miR-30 sensor sort-seq; sequence = guide strand. To be noted: shRNA.
In turn, TTCGCTGTAGGACCTCTGCAGG returned a sensor-assay potency score (higher = more potent) of -0.848. The same measure, in the same setting: in the case of TTTCTGTACAGTATCAGCCAGG it was -0.773; in that of TATGTTTGCAAATAGTTTCTGT, 0.299.

In the case of TTCTCGAACTCTGACAACGAAG, the sensor-assay potency score (higher = more potent) was -1.44. Same read-out and setting: the value for TTCAGTTAAAGCAATATCCATT was -0.431; that for TAAGATGTCTATTTTTGCCTGG was 0.389.

The next test concerns the target SORCS2. The description is as above. To be noted: shRNA.
With TTTCCTTTTGAACTTGTAGAGG, the sensor-assay potency score (higher = more potent) is -1.02.

For AAAGAAGATGTAATCGTCCTGC, the sensor-assay potency score (higher = more potent) was determined as 0.216.

TTGAGGACAACTTGTAGGGTGG: the sensor-assay potency score (higher = more potent) was -0.426.

For TTCTTTATATTCCACCAGCTGT, the sensor-assay potency score (higher = more potent) was -1.25. Consider TTTTACTCAACAAGGAGCGGGT, for which the sensor-assay potency score (higher = more potent) is -0.478. In turn, TAGAGCTTGCTCTCCTTTGTGT returned a sensor-assay potency score (higher = more potent) of 0.276. For TATTCCTATAGACTTACACTAA, the sensor-assay potency score (higher = more potent) was -0.686.

With TTTGGTCACTCGCTCTTGCAGA, the sensor-assay potency score (higher = more potent) is -0.75. Still for that read-out and setting: in the case of TTCTTCTTTATATTCCACCAGC it was -0.916; in that of TAGAAATTGTCGATGACGGTGG, 0.449. Turning to TAGACTTACACTAACATCCCTG, the sensor-assay potency score (higher = more potent) came out at 0.646.

On to TTACTCAACAAGGAGCGGGTGC, for which the sensor-assay potency score (higher = more potent) is -0.482.

In a further test the target is SOX21. The description is as above. To be noted: shRNA.
TTCTATGTACATACAAACCGGG came in with a sensor-assay potency score (higher = more potent) of -0.494. TTGAGTCTAAAGTCGACTCAAA gave a sensor-assay potency score (higher = more potent) of -1.13. TAATCTTCGATAAAATTGCGAT came in with a sensor-assay potency score (higher = more potent) of -0.606. ATGAACAGAGTGATAGTCGGAT returned a sensor-assay potency score (higher = more potent) of 0.0793. Consider TTAACTTTGATATTCGCTCAAA, for which the sensor-assay potency score (higher = more potent) was -0.537. Still for that read-out and setting: in the case of TAGTAGTTTGTTGTTGTTGTTT it was -0.802; in that of TTAATCTTCGATAAAATTGCGA, -0.173.

Consider TCTATGTACATACAAACCGGGC, for which the sensor-assay potency score (higher = more potent) is -1.15.

TTAAATTAGAAGGTCACACTAG registered a sensor-assay potency score (higher = more potent) of 0.0223. In the case of TAAATTAGAAGGTCACACTAGA, the sensor-assay potency score (higher = more potent) worked out at 0.55.

For the sequence TTTGAGTCTAAAGTCGACTCAA, the sensor-assay potency score (higher = more potent) is 0.154.

The target of the next test is SPAM1. The test is described as above. To be noted: shRNA.
Sequence TAACAATGAACATTGTGGCAGA returned a sensor-assay potency score (higher = more potent) of -0.131. The same measure, in the same setting: in the case of TATTGTAACACCTTGCCCGGTG it was -0.194; in that of TTTCCTTATACACACTCCTTGC, -0.862; in that of TTTCATTCCACAACCAGCTGAG, 0.0511. TTGAATAGCAAAATTATCTGGG: the sensor-assay potency score (higher = more potent) worked out at 0.668. The sequence TCTATCTTTGTAACTTGCCTTC registered a sensor-assay potency score (higher = more potent) of -0.492. In the case of TAATTGTCTAGGAGCAAGCAAG, the sensor-assay potency score (higher = more potent) was -1.53. On the same count and under the same terms, the value for TTGAGGTTCTTCTGTCTCCATG was -1.06; that for TTTATTTCTACATTGAAGCAAC was -0.796; that for TTTTCCTTATACACACTCCTTG was -0.634. On the same count and under the same terms, the value for ATACTAACAATGAACATTGTGG was -0.0586.

(Values after the OligoGym collection.)
Note: reference of the scale not given here.
